# Laboratory results published in PubChem BioAssay.
# Where “and” joins values, the source holds several entries; their conditions need not be identical. Identical values can stand only once. Calls of active or inactive are those of the source.
# What was measured:
# [1] = binders of probe aFSTL3 on microarray, primary screen, stem cell growth factor project, biochemical, small-molecule microarray, fluorescence 635/667 (AID 1064); settings: higher = more signal;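 further: measures binding of the biotinylated anti-FSTL3 antibody to printed compounds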
# [2] = binders from COS7 lysate, DM2A8 probe, primary screen, torsin A project, cell lysate, small-molecule microarray, fluorescence 635/667 (AID 1065); settings: higher = more signal, COS7 lysate expressing mutant human TOR1A
# [3] = binders of probe aFGF2 on microarray, primary screen, stem cell growth factor project, biochemical, small-molecule microarray, fluorescence 635/667 (AID 1067); settings: higher = more signal;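 further: measures binding of biotinylated aFGF2 protein to printed compounds on slides; z-score merges feature fluorescence and signal-to-noise across triplicate slides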
# [4] = binders of probe aFGF10 on microarray, primary screen, stem cell growth factor project, biochemical, small-molecule microarray, fluorescence 635/667 (AID 1071); settings: higher = more signal;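 further: score merges 667 nm spot intensity and signal to noise from triplicate slides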
# [5] = target: Neurogenic locus notch homolog protein 2 (Homo sapiens) (UniProt Q04721); experiment: Notch2 binders on small-molecule microarrays, primary screen, biochemical, small-molecule microarray, 635 nm fluorescence, stem cell growth factors (AID 1073); settings: Notch2 binding, higher = more signal
# [6] = target: Pro-neuregulin-1, membrane-bound isoform (Homo sapiens) (UniProt Q02297); experiment: NRG1 binders on small-molecule microarrays, primary screen, psychiatric disease protein project, biochemical, small-molecule microarray, fluorescence 635/667 (AID 1075); settings: NRG1 binding, 635 nm fluorescence, higher = more signal;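 further: score combines 667 nm spot fluorescence with signal to noise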
# [7] = tested on: Neuregulin-1 EGF-like domain; experiment: binders of neuregulin-1 EGF-like domain, primary screen, biochemical, small-molecule microarray, 635 nm fluorescence (AID 1081); settings: small-molecule microarray binding, higher = more signal;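 further: binding of the protein to compounds printed on small-molecule microarray slides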
# [8] = FRG1 promoter luciferase signal modulators, primary screen, FRG1 inhibition for FSHD, cell-based, C2C12 myotubes, firefly/Renilla luciferase, luminescence (AID 1084); settings: higher = more signal, called active from +8 up or from −8 down
# [9] = binders of probe aFST on microarray, primary screen, stem cell growth factor project, biochemical, small-molecule microarray, fluorescence 635/667 (AID 1086); settings: higher = more signal;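 further: score merges 667 nm fluorescence with signal-to-noise of each printed compound spot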
# [10] = binders of probe aHhip on microarray, primary screen, stem cell growth factor project, biochemical, small-molecule microarray, fluorescence 635/667 (AID 1087); settings: higher = more signal;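 further: score merges spot fluorescence at 667nm with spot signal to noise ratio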
# Sequence of Neurogenic locus notch homolog protein 2 (Homo sapiens) (Q04721 whole entry, looked up, canonical isoform): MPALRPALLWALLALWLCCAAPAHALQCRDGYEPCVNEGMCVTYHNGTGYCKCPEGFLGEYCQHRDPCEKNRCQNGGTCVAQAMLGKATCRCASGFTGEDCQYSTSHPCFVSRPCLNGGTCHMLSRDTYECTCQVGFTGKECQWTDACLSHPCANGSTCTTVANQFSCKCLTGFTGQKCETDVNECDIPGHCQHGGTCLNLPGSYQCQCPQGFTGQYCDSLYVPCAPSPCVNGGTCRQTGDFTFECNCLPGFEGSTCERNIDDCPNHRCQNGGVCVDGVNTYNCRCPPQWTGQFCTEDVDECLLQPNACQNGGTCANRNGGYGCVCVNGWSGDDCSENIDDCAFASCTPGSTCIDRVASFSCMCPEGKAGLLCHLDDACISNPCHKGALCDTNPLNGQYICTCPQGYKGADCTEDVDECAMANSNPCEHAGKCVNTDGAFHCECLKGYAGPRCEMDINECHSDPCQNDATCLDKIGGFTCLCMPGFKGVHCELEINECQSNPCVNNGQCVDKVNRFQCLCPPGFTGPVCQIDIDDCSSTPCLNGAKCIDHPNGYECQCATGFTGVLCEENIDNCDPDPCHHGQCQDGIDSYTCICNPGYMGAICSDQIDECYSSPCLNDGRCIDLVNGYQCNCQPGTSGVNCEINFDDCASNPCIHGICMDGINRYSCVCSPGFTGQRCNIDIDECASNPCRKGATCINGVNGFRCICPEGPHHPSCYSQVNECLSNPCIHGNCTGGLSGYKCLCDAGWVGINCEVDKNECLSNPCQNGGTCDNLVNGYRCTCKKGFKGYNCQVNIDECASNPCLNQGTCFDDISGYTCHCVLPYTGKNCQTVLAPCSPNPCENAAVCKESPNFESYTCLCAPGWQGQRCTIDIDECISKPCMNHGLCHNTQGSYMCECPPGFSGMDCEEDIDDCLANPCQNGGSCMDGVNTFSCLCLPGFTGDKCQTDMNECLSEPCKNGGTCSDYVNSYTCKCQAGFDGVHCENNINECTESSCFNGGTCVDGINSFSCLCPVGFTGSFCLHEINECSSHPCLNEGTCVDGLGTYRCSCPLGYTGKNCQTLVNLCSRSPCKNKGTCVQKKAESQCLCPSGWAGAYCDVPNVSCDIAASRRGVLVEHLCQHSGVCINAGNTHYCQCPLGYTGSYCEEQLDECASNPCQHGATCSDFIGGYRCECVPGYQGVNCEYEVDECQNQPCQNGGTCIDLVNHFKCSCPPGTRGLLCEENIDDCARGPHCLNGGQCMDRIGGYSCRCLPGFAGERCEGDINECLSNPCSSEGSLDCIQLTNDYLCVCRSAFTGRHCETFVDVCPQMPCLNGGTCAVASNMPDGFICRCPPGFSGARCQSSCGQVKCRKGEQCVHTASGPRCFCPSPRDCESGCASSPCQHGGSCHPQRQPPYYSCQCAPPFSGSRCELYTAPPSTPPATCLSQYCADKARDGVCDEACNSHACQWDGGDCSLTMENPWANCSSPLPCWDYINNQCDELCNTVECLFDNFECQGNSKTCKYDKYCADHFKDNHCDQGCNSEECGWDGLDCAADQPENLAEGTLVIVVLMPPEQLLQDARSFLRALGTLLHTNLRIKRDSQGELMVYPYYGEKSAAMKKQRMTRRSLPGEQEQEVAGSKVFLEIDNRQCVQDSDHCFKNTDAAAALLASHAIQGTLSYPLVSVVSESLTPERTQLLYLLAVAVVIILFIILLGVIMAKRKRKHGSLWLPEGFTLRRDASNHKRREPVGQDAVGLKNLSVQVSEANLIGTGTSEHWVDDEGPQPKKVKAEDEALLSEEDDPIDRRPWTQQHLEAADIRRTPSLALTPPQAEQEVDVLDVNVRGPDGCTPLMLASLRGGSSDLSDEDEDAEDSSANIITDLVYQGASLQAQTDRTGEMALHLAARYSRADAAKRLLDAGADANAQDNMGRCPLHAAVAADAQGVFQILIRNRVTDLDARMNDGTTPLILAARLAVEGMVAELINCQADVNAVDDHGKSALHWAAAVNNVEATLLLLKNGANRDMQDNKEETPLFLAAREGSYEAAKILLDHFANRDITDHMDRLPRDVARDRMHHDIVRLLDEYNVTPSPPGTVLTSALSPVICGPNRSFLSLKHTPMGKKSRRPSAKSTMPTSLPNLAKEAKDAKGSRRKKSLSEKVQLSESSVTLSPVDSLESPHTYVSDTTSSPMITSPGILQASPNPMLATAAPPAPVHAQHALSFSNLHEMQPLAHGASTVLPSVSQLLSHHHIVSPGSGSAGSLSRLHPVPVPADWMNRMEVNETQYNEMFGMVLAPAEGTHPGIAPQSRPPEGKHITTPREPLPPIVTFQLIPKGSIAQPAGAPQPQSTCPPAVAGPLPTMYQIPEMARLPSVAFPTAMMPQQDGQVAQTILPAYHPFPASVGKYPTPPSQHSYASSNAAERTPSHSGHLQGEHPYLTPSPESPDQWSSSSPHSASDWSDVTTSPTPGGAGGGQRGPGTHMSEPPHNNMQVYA
# Sequence of Pro-neuregulin-1, membrane-bound isoform (Homo sapiens) (Q02297 whole entry, looked up, the tested form may be a part, canonical isoform): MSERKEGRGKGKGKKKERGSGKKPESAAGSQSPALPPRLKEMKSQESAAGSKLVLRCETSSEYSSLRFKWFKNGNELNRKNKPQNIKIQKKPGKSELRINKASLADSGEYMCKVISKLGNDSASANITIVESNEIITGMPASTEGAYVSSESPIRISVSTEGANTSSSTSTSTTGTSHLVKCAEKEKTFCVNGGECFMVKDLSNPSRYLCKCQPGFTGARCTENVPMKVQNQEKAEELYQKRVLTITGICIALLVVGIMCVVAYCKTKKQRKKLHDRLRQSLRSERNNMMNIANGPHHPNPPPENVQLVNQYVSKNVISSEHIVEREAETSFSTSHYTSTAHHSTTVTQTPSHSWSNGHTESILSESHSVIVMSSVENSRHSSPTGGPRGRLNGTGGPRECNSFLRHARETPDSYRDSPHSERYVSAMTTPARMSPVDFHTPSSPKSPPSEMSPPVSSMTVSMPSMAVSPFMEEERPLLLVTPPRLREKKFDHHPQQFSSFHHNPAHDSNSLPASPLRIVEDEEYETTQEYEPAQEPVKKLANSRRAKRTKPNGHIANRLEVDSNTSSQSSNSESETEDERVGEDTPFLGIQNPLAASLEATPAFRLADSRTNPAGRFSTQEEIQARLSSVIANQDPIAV
SMILES,composite z-score [1],composite z-score [2],composite z-score [3],composite z-score [4],composite z-score [5],composite z-score [6],composite z-score [7],z-score [8],composite z-score [9],composite z-score [10]
C=CCN(C(=O)C1N(c2c(Cl)cccc2CO)C(=O)C2C(C(=O)O)C3C=CC21O3)C(C)(C)C (stereo not given),-0.933 and 1.87,-1.67 and -0.997,-0.238 and -0.0459,-0.782 and -0.419,-0.872 and -1.15,0.0516 and -0.736,0.0868 and -0.844,0.756 (inactive) and -1.07 (inactive),-0.347 and -0.422,-1.01 and 0.51
CCOC(=O)[C@@H]1CC2O[C@]23C[C@@H]1C(=O)N1CCC[C@@H]1[C@H]3O[Si](C)(C)C(C)(C)C (stereo not given in full),-0.224 and -0.287,-0.457 and -0.0006,-0.238 and -0.0048,-0.235 and -0.144,-1.08 and -0.312,-0.737 and -0.343,-1.07 and -0.585,-0.304 (inactive) and 0.333 (inactive),-0.378 and 0.223,-0.207 and -0.231
CCN1C(=O)[C@H]2[C@H]3[C@H](O)[C@H](O)CC(=NOC)[C@@H]3CC[C@H]2C1=O,0.206,-0.604,-0.1,0.369,-0.422,-0.319,-0.817,-0.898 (inactive),-0.221,0.0024
CCOC(=O)C[C@H]1[C@H](OC(=O)c2ccccc2-c2ccccc2)[C@@H](NC(=O)Cc2ccc(OC)cc2)c2cc(OCCCO)ccc2N1C(=O)c1ccc2ccccc2n1,-0.21 and 0.27,0.266 and 0.395,-0.0781 and 0.16,0.27 and 0.319,0.305 and 0.361,0.147 and 0.653,-0.529 and 0.0101,-0.0725 (inactive) and 0.266 (inactive),0.442 and 0.575,-0.0645 and -0.0672
CC(C)[Si]1(C(C)C)OCc2cc(CCCc3cc4c(c(CCc5ccccc5)n3)[Si](C(C)C)(C(C)C)OC4)nc(CCc3ccccc3)c21,-0.0088 and -0.516,0.0696 and 0.445,-0.105 and -0.12,-0.841 and 0.402,-0.0702 and 0.469,-0.429 and -0.0826,-0.688 and 0.277,-0.712 (inactive) and 0.124 (inactive),-0.0006 and 0.0171,0.141 and 0.065
CCCCCN1CC=CC23O[C@@H]4C=CCCOC(=O)C4[C@H]2C(=O)N(C(C)CO)[C@@H]3C1=O (stereo not given in full),-1.32 and 1.66,0.852 and -1.23,-0.0341 and -0.148,-0.202 and -0.431,-0.88 and -0.932,1.03 and 1.11,1.54 and 1.32,0.212 (inactive) and 0.0905 (inactive),-0.678 and 0.24,-1.02 and -0.274
COC(=O)[C@H](C)NC(=O)CCC1CC(OC(=O)NCCc2ccc(F)cc2)CC2(CCCC(COC(=O)NCCCN3CCCC3=O)O2)O1 (stereo not given in full),-0.78,0.267,-0.0358,0.404,1.25,0.623,1.2,0.434 (inactive),0.367,0.0373
C=CCN(C(=O)C1N(c2ccc(CCO)cc2)C(=O)C2C(C(=O)O)C3C=CC21O3)c1ccc(OC)cc1 (stereo not given),0.0619 and 0.336,-0.767 and -0.885,-0.226 and -0.276,-0.19 and -1.02,-0.903 and -1.23,-0.0224 and -1.32,0.939 and -0.115,4.82 (inactive) and -0.639 (inactive),-0.477 and -1.4,-0.132 and -0.236
CCC[C@@H]1C[C@@]1(CCC)[C@@H](NC(=O)c1ccc(-c2ccccc2)cc1)c1cccc(Cl)c1,2.36 and 0.236,0.995 and -0.712,0.736 and -0.171,-0.636 and 0.226,-1.01 and 1.53,-0.612 and 1.2,-0.62 and 1.11,-1 (inactive) and 0.245 (inactive),1.96 and 0.48,2.73 and 0.663
CCCC[C@@H]1CN2[C@@H](CC[C@@H](C)[C@@H]2c2ccc(Br)cc2)C(=O)O1,-0.519 and -0.353,0.191 and 0.217,-0.111 and -0.0736,0.458 and 0.656,0.333 and 0.493,0.48 and 0.847,0.602 and 0.965,0.427 (inactive) and -0.286 (inactive),0.0218 and 0.0109,-0.142 and -0.306
C=CCN(Cc1ccccc1)C(=O)C(c1cccs1)N(C(=O)/C=C\C(=O)O)c1ccc(CCO)cc1 (stereo not given),1.05 and 0.697,-1.89 and -1.8,-0.175 and -0.232,-1.05 and -0.73,-1.36 and -1.96,-0.789 and -0.264,1.25 and 1.43,0.0388 (inactive) and -0.725 (inactive),-0.966 and -0.865,-0.369 and 0.205
CCOC(=O)[C@@H]1CC=C2CC1C(=O)N1CCC[C@@H]1[C@H]2O[Si](C)(C)C(C)(C)C (stereo not given in full),-0.116 and -0.386,-0.323 and -0.427,-0.157 and -0.282,-0.833 and -1.22,-1.16 and -1.46,-0.653 and -0.709,-1.69 and -0.727,0.678 (inactive) and -1.08 (inactive),-0.0907 and -1.25,-0.0994 and -0.252
COC(=O)C1=C(C)N(Cc2ccccc2)C2=C(C(C)=O)[C@H](c3ccccc3)[C@@](O)(C(=O)OC)C(=O)N2[C@@H]1c1ccccc1,-0.449 and -0.481,0.468 and -0.61,-0.129 and -0.139,0.778 and -0.338,0.691 and 0.083,0.595 and -0.445,1.18 and -1.44,-2.61 (inactive) and -1.77 (inactive),0.277 and -0.201,0.0515 and -0.281
CO[C@@H]1COC(=O)CC=C[C@H](C)[C@@H](NS(=O)(=O)c2ccc(C)cc2)COC(=O)CC=C[C@@H]1C,-0.226 and -0.425,0.711 and 1.44,-0.234 and -0.127,0.433 and -0.153,0.671 and -0.333,0.0292 and -0.476,0.628 and 0.956,0.994 (inactive) and 0.445 (inactive),0.0151 and 0.106,0.113 and -0.0391
C=C[C@@H](OC)[C@H](O)c1ccc(O)c(F)c1,1.24 and 0.937,-0.598 and -1.38,-0.183 and -0.222,-0.609 and -0.315,-1.74 and -0.398,-0.725 and -0.815,-0.564 and -0.928,0.679 (inactive) and -0.707 (inactive),-1.4 and -1.25,-0.0708 and -0.175
C=CCN(Cc1ccccc1)C(=O)C1N(c2ccc(CCO)cc2)C(=O)C2C(C(=O)O)C3C=CC21O3 (stereo not given),1.72 and 0.902,-0.723 and -0.963,-0.194 and -0.19,-0.362 and -0.749,-2.7 and -2.66,0.191 and -0.96,0.161 and -0.559,2.4 (inactive) and 1.24 (inactive),-1.44 and -0.907,-0.0994 and -0.431
